# Test results taken from PubChem BioAssay (NCATS).
# Unmarked numbers belong to inactive results. Inconclusive results are not listed. A call without a number means that no potency is given here. The source made the active and inactive calls. Calls follow the shape of the dose curve; as a rule, active = well fitted curve in the direction sought with a large enough effect; inconclusive = small, poorly fitted or top-dose-only effect, or another doubt; inactive = no such curve, though single readings can be large; an effect the other way counts as inactive or inconclusive.
# Experiments:
# [1] = HPAF-II 24hr Apoptosis Induction qHTS against the NCATS CANVASS Library (AID 1347356)
# Outline: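 Caspase-Glo 3/7 luminescence, read after 15 min room-temperature development, measures apoptosis in HPAF-II cells treated 24 h at 37 degrees C with an 11-point concentration series; 500 cells/well; doxorubicin control.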
# [2] = HEK293 24hr Apoptosis Induction qHTS against the NCATS CANVASS Library (AID 1347359)
# Outline: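 Caspase-3/7 activation measured as luminescence from the DEVD-based Caspase-Glo reagent, 15 min at room temperature, following 24-hour compound treatment of HEK293 cells.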
# [3] = HPAF-II 18hr Apoptosis Induction qHTS against the NCATS CANVASS Library (AID 1347360)
# Outline: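 HPAF-II cells at 500/well were exposed for 18 h at 37 C to an 11-point compound series. Caspase-3/7 activity was read by Caspase-Glo luminescence after 15 min at RT.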
# [4] = tested on: NAD(P)H diaphorase (Clostridium kluyveri); assay: Diaphorse counterscreen qHTS: Assay Interference Panel against the NCATS CANVASS Library (AID 1347362)
# Outline: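 Counterscreen for coupling-enzyme interference: resorufin fluorescence from resazurin/NADH turnover, read after 5 min at room temperature. Compounds were tested over an 11-point series after 15 min dark preincubation with diaphorase in PBS-Tween.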
# [5] = qHTS for ATAD5 Agonist screened against the NCATS CANVASS Library (AID 1347367);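 also: luciferase reporter driven by ATAD5 which rises upon DNA damage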
# Outline: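 Luciferase reporter under ATAD5 control, stably integrated in HEK293T cells (2000/well). Compounds (11 points) incubated 16 h at 37C; viability read first by CellTiter-Fluor, then luminescence reporting ATAD5 activation. MMS positive control.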
# [6] = G06 Cancer Cell Toxicity qHTS against the NCATS CANVASS Library (AID 1347368); also: nearly all actives have a fitted effect of over 60% in size; also: potency is read from the fitted curve at half-maximal effect; as to activity change, negative = cytotoxic: series mostly up to about 46 µM
# Outline: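 Viability measured by CellTiterGlo ATP luminescence after 72 hr at 37C, 5% CO2. Canine G06 glioma cells plated at 500/well. Compounds tested as 11-point qHTS titrations.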
# [7] = target: Nuclear receptor subfamily 1 group I member 3 (Homo sapiens) (UniProt Q14994); assay: qHTS for Constitutive Androstane Receptor (CAR) Antagonist screened against the NCATS CANVASS Library (AID 1347372);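 also: cells stimulated with 50 nM CITCO agonist so inhibition reflects antagonism; series mostly up to about 46 µM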
# Sequence of Nuclear receptor subfamily 1 group I member 3 (Homo sapiens) (Q14994 whole entry, looked up): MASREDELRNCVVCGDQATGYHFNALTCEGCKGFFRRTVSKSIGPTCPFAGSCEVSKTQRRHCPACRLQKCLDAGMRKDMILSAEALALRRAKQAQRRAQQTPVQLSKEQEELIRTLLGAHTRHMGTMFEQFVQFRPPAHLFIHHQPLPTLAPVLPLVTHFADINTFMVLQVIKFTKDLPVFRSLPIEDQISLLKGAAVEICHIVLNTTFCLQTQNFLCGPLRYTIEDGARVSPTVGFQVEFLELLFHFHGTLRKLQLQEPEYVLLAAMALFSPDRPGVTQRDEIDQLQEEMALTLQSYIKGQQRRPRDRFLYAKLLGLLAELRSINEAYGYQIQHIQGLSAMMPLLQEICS
# Outline: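 Antagonist mode: compound added alongside 50 nM CITCO to HepG2-hCAR-CYP2B6 reporter cells, 24hr at 37C. Viability by CellTiter-Fluor fluorescence, then CAR-driven luciferase by ONE-Glo luminescence.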
# [8] = target: Nuclear receptor subfamily 1 group I member 3 (Homo sapiens) (UniProt Q14994); assay: qHTS for Constitutive Androstane Receptor (CAR) Agonist screened against the NCATS CANVASS Library (AID 1347373);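 also: every well also contained 1.5 µM PK11195 alongside the test compound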; also: potency is read from the fitted curve at half-maximal effect
# Outline: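 Agonist mode with 1.5uM PK11195 present: compounds for 24hr on HepG2-hCAR-CYP2B6 cells. CellTiter-Fluor fluorescence (ex 405, em 540 nm) gives viability; ONE-Glo luminescence reports CAR activation.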
# [9] = qHTS for Hypoxia signaling pathway (HIF-1) agonists against the NCATS CANVASS Library (AID 1347375)
# Outline: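 Beta-lactamase reporter under HRE control in ME-180 cells; compounds (11-point qHTS series) added after 5 hrs plating, then 17 hrs at 37C. FRET substrate read after 2 hr; same-well CellTiter-Glo luminescence gave viability and normalization.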
# [10] = 10-beta competent E. coli microbial cell viability qHTS against the NCATS CANVASS Library (AID 1347376); also: series mostly up to about 46 µM
# Outline: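 Read-out: BacTiter-Glo ATP luminescence, taken 20 min after reagent addition. Beforehand, 10-beta competent E. coli at 0.2 OD had been incubated overnight at 37C with compounds at 11 concentrations.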
# [11] = qHTS for H2AX Agonists against the NCATS CANVASS Library (AID 1347378)
# Outline: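 CHO-K1 cells (1000/well, overnight at 37C) exposed to compounds at several concentrations for 3 hr at 37C, 0.76% DMSO final. Lysates read by TR-FRET (phospho-H2AX S139 Eu-cryptate antibody / H2AX-d2 antibody) after 24 hr at room temperature; 665/615 nm ratio.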
# [12] = Inflammasome Signaling qHTS Counterscreen: IL-1-beta AlphaLISA counterscreen against the NCATS CANVASS Library (AID 1347381);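 also: cell-free check with purified IL-1β in medium and no THP-1 cells; series mostly up to about 57 µM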
# Outline: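 Purified IL-1-beta (4 pg/well) + compound, 11-pt conc. series; acceptor beads 6 ug/mL + biotin-Ab 0.6 nM final, 1 h RT; SA-donor 24 ug/ml final, 30 min dark RT; read ex 680/em 615.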
# [13] = Cytotoxicity qHTS for assessment of Hepg2 cells membrane integrity screened against the NCATS CANVASS Library (AID 1347387)
# Outline: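 Membrane damage quantified as fluorescent LDH-release signal (ex 560, em 590 nm) in HepG2 cells treated 5 hr at 37C. qHTS format, 11 concentrations spanning 0.59 nM - 46 uM final, cells plated at 2000 per well the night before.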
# [14] = qHTS assay for small molecule disruptors of mitochondrial membrane potential screened against the NCATS CANVASS Library (AID 1347389); also: nearly all actives have a fitted effect of over 60% in size; also: potency is read from the fitted curve at half-maximal effect; as to activity change, negative = depolarization: series mostly up to about 46 µM
# Outline: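 Mitochondrial membrane potential in HepG2: 1 h compound treatment (11-point concentration series), 30 min m-MPI dye at 37C, then dual fluorescence of J-aggregates (ex 540/em 590) and monomers (ex 490/em 535); lower red/green ratio indicates depolarization.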
# [15] = Secretion counterscreen for inhibitors of the SERCaMP assay screened against the NCATS CANVASS Library (AID 1347390);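 also: light from luciferase secreted into medium read as a measure of general secretion; series mostly up to about 77 µM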
# Outline: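 SH-SY5Y cells with constitutively secreted GLuc reporter, 1000 cells/well, treated 20 h at 37C with compounds at 0.001 - 77 uM final; secreted luciferase read as luminescence after coelenterazine; Brefeldin A as positive control.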
# [16] = qHTS for activators of dead-cell proteases activity screened against the NCATS CANVASS Library (AID 1347392);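 also: luminescence from protease leaking out of membrane-damaged cells cleaving impermeant substrate; rising signal means more cytotoxicity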
# Outline: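 Luminescent dead-cell protease readout (AAF-aminoluciferin, 15 min, room temperature) after 5 h compound treatment of HepG2 cells (2000/well, pre-attached 18 h). Eleven concentrations.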
# [17] = Vero-766 cells viability qHTS against the NCATS CANVASS Library: Counterscreen for Zika virus inhibition assay (AID 1347394); also: nearly all actives have a fitted effect of over 60% in size; also: potency is read from the fitted curve at half-maximal effect; as to activity change, negative = cytotoxic: series mostly up to about 46 µM
# Outline: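 Vero 766 cells (1000/well), without Zika virus, were exposed to compounds for 72 h at 37C. Viability was measured by CellTiter Glo luminescence. Media-only wells served as 100% inhibition.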
# [18] = qHTS for ATAD5 Antagonist screened against the NCATS CANVASS Library (AID 1347370); also: nearly all actives have a fitted effect of over 65% in size; also: potency is read from the fitted curve at half-maximal effect;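 as to activity change, negative = inhibition: HEK293T cells carrying an ATAD5 luciferase reporter co-treated with 10 µM 5-fluorouridine; series mostly up to about 46 µM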
# Outline: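 Compounds (11-point) co-dosed with 10 µM 5-FUrd for 16 h at 37 °C onto HEK293T-ATAD5 luciferase reporter cells. Viability measured by CellTiter-Fluor fluorescence, then ATAD5 reporter signal by luminescence.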
# [19] = J3T Cancer Cell Toxicity qHTS against the NCATS CANVASS Library (AID 1347371);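 as to activity change, negative = cytotoxicity: J3T is a canine glioma cancer cell line seeded at 500 cells per well; series mostly up to about 46 µM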
# Outline: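 Cytotoxicity read as CellTiterGlo ATP luminescence after 72 h incubation (37C, 5% CO2) of J3T canine glioma cells (500/well) with an 11-point compound series.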
# [20] = qHTS for Activators of p53 Stress Response Pathway screened against the NCATS CANVASS Library (AID 1347388)
# Outline: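 Beta-lactamase reporter driven by p53 response elements in HCT-116 cells, read as the 460 nm/530 nm emission ratio after CCF4 loading, following 16 h of exposure to an 11-point series. Cell viability was measured in the same wells by CellTiter-Glo luminescence.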
compound,measurement,setting,value
O=C1CC2OCC=C3CN4C5CC3C2[C@@H]2N1c1ccccc1[C@]52C[C@@H]4C1=C[C@H]2C3CC4N(CC[C@@]45c4ccccc4N(C1=O)[C@@H]25)C/C3=C/CO (stereo partly drawn),outcome,[1],inactive
same,Potency,[2],inactive
same,Potency,[3],inactive
same,Potency,[4],inactive
same,Potency,[5],inactive
same,Potency,[6],23.5 µM (active)
same,Potency,[7],inactive
same,Potency,[8],11.7 µM (active)
same,outcome,[9],inactive
same,outcome,[10],inactive
same,Potency,[11],inactive
same,outcome,[12],inactive
same,outcome,[13],inactive
same,Potency,[14],inactive
same,Potency,[15],inactive
same,Potency,[16],inactive
same,Potency,[17],inactive
COc1ccc2[nH]c3c(c2c1)CCN1C[C@H]2C[C@@H](OC(=O)c4cc(OC)c(OC)c(OC)c4)[C@H](OC)[C@@H](OC)[C@H]2C[C@H]31,outcome,[1],inactive
same,Potency,[2],inactive
same,Potency,[3],inactive
same,Potency,[5],inactive
same,Potency,[6],1.48 µM (active)
same,Potency,[18],6.6 µM (active)
same,Potency,[19],inactive
same,Potency,[7],inactive
same,outcome,[9],inactive
same,outcome,[10],inactive
same,Potency,[11],inactive
same,outcome,[12],inactive
same,outcome,[13],inactive
same,Potency,[20],inactive
same,Potency,[16],inactive
same,Potency,[17],inactive
COC12OC1(C13OC1(OC)C(=O)c1cc4cc(C)oc(=O)c4c(O)c1C3O)C(O)c1c(cc3cc(C)oc(=O)c3c1O)C2=O (stereo not drawn),outcome,[1],inactive
same,Potency,[2],inactive
same,Potency,[3],inactive
same,Potency,[4],inactive
same,Potency,[5],inactive
same,Potency,[6],inactive
same,Potency,[18],inactive
same,Potency,[19],inactive
same,Potency,[7],inactive
same,Potency,[8],inactive
same,outcome,[9],inactive
same,outcome,[10],inactive
same,Potency,[11],inactive
same,outcome,[12],inactive
same,outcome,[13],inactive
same,Potency,[20],inactive
same,Potency,[14],inactive
same,Potency,[15],inactive
same,Potency,[16],inactive
same,Potency,[17],23.4 µM (active)
CC(C)=CC[C@H]1C[C@@]2(CC=C(C)C)C(=O)[C@](CC=C(C)C)(C(=O)C(C(=O)c3ccccc3)=C2O)C1(C)C,outcome,[1],inactive
same,Potency,[2],inactive
same,Potency,[3],inactive
same,Potency,[4],inactive
same,Potency,[5],inactive
same,Potency,[6],20.9 µM (active)
same,Potency,[7],inactive
same,Potency,[8],inactive
same,outcome,[9],inactive
same,outcome,[10],inactive
same,Potency,[11],inactive
same,outcome,[12],inactive
same,outcome,[13],inactive
same,Potency,[20],inactive
same,Potency,[14],7.41 µM (active)
same,Potency,[15],inactive
same,Potency,[16],inactive
C[C@H]1C=C[C@H]2CCCC[C@@H]2[C@H]1C(=O)[C@H]1CC2=C(C(=O)O)CCN2C1=O,outcome,[1],inactive
same,Potency,[2],inactive
same,Potency,[3],inactive
same,Potency,[4],inactive
same,Potency,[5],inactive
same,Potency,[18],inactive
same,Potency,[19],inactive
same,Potency,[7],inactive
same,Potency,[8],inactive
same,outcome,[9],inactive
same,outcome,[10],inactive
same,Potency,[11],inactive
same,outcome,[12],inactive
same,outcome,[13],inactive
same,Potency,[20],inactive
same,Potency,[14],inactive
same,Potency,[15],inactive
same,Potency,[16],inactive
same,Potency,[17],inactive
COc1cc(C2OCC3C(c4ccc(O)c(OC)c4)OCC23)ccc1O (stereo not drawn),caspase activation,[1],1.94% [at 9.19 µM]
same,activation,[2],6.68% [at 9.19 µM]
same,caspase activation,[3],-1.71% [at 9.19 µM]
same,"activity change, negative = inhibition",[4],1.68% [at 11.5 µM]
same,activation,[5],3.68% [at 9.19 µM]
same,outcome,[6],inactive [at 9.19 µM]
same,"activity change, negative = inhibition",[18],-9.99% [at 9.19 µM]
same,"activity change, negative = cytotoxicity",[19],0.397% [at 9.19 µM]
same,"activity change, negative = inhibition",[7],9.55% [at 9.19 µM]
same,activation,[8],1.13% [at 9.19 µM]
same,activation,[9],-1.39% [at 7.64 µM]
same,"activity change, negative = cytotoxic",[10],-5.45% [at 9.19 µM]
same,activation,[11],-3.74% [at 15.3 µM]
same,"activity change, negative = inhibition",[12],-8.43% [at 11.5 µM]
same,cytotoxicity (LDH release),[13],0.144 [at 9.19 µM]
same,"activity change, negative = depolarization",[14],2.39% [at 9.19 µM]
same,"activity change, negative = inhibition",[15],27.5% [at 15.3 µM]
same,activation (cytotoxicity),[16],4.3% [at 9.19 µM]
same,"activity change, negative = cytotoxic",[17],-3.52% [at 9.19 µM]
